# Results: the supplement of paper PMC8728848
# Only a selection was taken, and the strongest signals are over-represented in it overall.
# B1: CD34 (Homo sapiens), P28906 (protein)
# chain: MGSSHHHHHHSSGLVPRGSHMSTSLATSPTKPYTSSSPILSDIKAEIKCSGIREVKLTQGICLEQNKTSSCAEFKKDRGEGLARVLCGEEQADADAGAQVCSLLLAQSEVRPQCLLLVLANRTEISSKLQLMKKHQSDLKKLGILDFTEQDVASHQSYSQKT
# Tests used:
# Assay in all cases: glycan array binding signal (z-score within array); higher = stronger binding
# Details in all cases: glycan notation: IUPAC condensed, linker removed
# [1] = target: Fuc(a1-2)Gal(b1-4)Fuc(a1-3)]GlcNAc(b1-2)Man(a1-3)[Fuc(a1-2)Gal(b1-4)[Fuc(a1-3)]GlcNAc(b1-2)Man(a1-6)]Man(b1-4)GlcNAc(b1-4)GlcNAc
# Method in brief: (§1)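 Columns mapping to the same glycan were averaged after glycan names were converted to IUPAC-condensed notation. The data come from 3228 arrays in the Consortium for Functional Glycomics database, limited to those with an available protein sequence. Binding is reported as a within-array Z-score averaged across arrays of one protein sequence and across linkers.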
# [2] = target: Fuc(a1-2)Gal(b1-4)GlcNAc
# Method in brief: as §1
# [3] = target: Fuc(a1-2)Gal(b1-4)[Fuc(a1-3)]GlcNAc(b1-2)[Fuc(a1-2)Gal(b1-4)[Fuc(a1-3)]GlcNAc(b1-4)]Man(a1-3)[Fuc(a1-2)Gal(b1-4)[Fuc(a1-3)]GlcNAc(b1-2)Man(a1-6)]Man(b1-4)GlcNAc(b1-4)GlcNAc
# Method in brief: as §1
# [4] = target: Fuc(a1-2)Gal6S(b1-4)Glc
# Method in brief: as §1
# [5] = target: Fuc(a1-2)[GalNAc(a1-3)]Gal(b1-3)GlcNAc(b1-3)GalNAc
# Method in brief: as §1
# [6] = target: Fuc(a1-2)[GalNAc(b1-3)]Gal
# Method in brief: as §1
# [7] = target: Fuc(a1-3)[Gal(b1-4)]GlcNAc(b1-6)GalNAc
# Method in brief: as §1
# [8] = target: Fuc(a1-4)GlcNAc
# Method in brief: as §1
# [9] = target: Gal(a1-2)Gal
# Method in brief: as §1
# [10] = target: Gal(a1-3)Gal
# Method in brief: as §1
# [11] = target: Gal(a1-3)Gal(b1-3)GlcNAc
# Method in brief: as §1
# [12] = target: Gal(a1-3)Gal(b1-3)GlcNAc(b1-2)Man
# Method in brief: as §1
# [13] = target: Gal(a1-3)Gal(b1-4)GlcNAc(b1-2)Man
# Method in brief: as §1
# [14] = target: Gal(a1-4)Gal(b1-4)GlcNAc(b1-3)Gal(b1-4)Glc
# Method in brief: as §1
# [15] = target: Gal(b1-3)GalNAc(b1-3)Gal
# Method in brief: as §1
# [16] = target: Gal(b1-3)GalNAc(b1-4)Gal(b1-4)Glc
# Method in brief: as §1
# [17] = target: Gal(b1-3)GlcNAc(b1-3)Gal(b1-4)GlcNAc
# Method in brief: as §1
# [18] = target: Gal(b1-4)GlcNAc(b1-2)Man(a1-3)[Gal(b1-4)GlcNAc(b1-2)Man(a1-6)][GlcNAc(b1-4)]Man(b1-4)GlcNAc(b1-4)[Fuc(a1-6)]GlcNAc
# Method in brief: as §1
# [19] = target: Gal(b1-4)GlcNAc(b1-2)Man(a1-3)[Man(a1-6)]Man(b1-4)GlcNAc(b1-4)GlcNAc
# Method in brief: as §1
# [20] = target: Gal(b1-4)GlcNAc(b1-3)Gal(b1-4)GlcNAc(b1-2)[Gal(b1-4)GlcNAc(b1-3)Gal(b1-4)GlcNAc(b1-6)]Man(a1-6)[Gal(b1-4)GlcNAc(b1-3)Gal(b1-4)GlcNAc(b1-2)Man(a1-3)]Man(b1-4)GlcNAc(b1-4)GlcNAc
# Method in brief: as §1
# [21] = target: Gal(b1-4)GlcNAc(b1-3)Gal(b1-4)GlcNAc(b1-3)GalNAc
# Method in brief: as §1
# [22] = target: Gal3S(b1-4)Glc
# Method in brief: as §1
# [23] = target: Gal6S(b1-4)Glc
# Method in brief: as §1
# [24] = target: GalNAc(b1-3)Gal
# Method in brief: as §1
# [25] = target: GalNAc(b1-3)Gal(a1-6)Gal(b1-4)Glc
# Method in brief: as §1
# [26] = target: GalNAc3S(b1-4)[Fuc(a1-3)]GlcNAc
# Method in brief: as §1
# [27] = target: Glc(b1-6)Glc
# Method in brief: as §1
# [28] = target: GlcA3S(b1-3)Gal(b1-4)GlcNAc(b1-3)Gal(b1-4)Glc
# Method in brief: as §1
# [29] = target: GlcNAc(b1-2)[GlcNAc(b1-4)]Man(a1-3)[GlcNAc(b1-4)][GlcNAc(b1-2)Man(a1-6)]Man(b1-4)GlcNAc(b1-4)GlcNAc
# Method in brief: as §1
# [30] = target: GlcNAc(b1-2)[GlcNAc(b1-6)]Man(a1-6)[GlcNAc(b1-4)][GlcNAc(b1-2)Man(a1-3)]Man(b1-4)GlcNAc(b1-4)GlcNAc
# Method in brief: as §1
# [31] = target: GlcNAc(b1-3)Gal(b1-4)GlcNAc(b1-2)[GlcNAc(b1-3)Gal(b1-4)GlcNAc(b1-6)]Man(a1-6)[GlcNAc(b1-3)Gal(b1-4)GlcNAc(b1-2)Man(a1-3)]Man(b1-4)GlcNAc(b1-4)GlcNAc
# Method in brief: as §1
# [32] = target: GlcNAc(b1-3)Gal(b1-4)GlcNAc(b1-3)Gal(b1-4)GlcNAc
# Method in brief: as §1
# [33] = target: GlcNAc(b1-4)GlcNAc(b1-4)GlcNAc(b1-4)GlcNAc(b1-4)GlcNAc
# Method in brief: as §1
# [34] = target: Kdn(a2-6)Gal(b1-4)GlcNAc
# Method in brief: as §1
# [35] = target: Man(a1-2)Man(a1-3)[Man(a1-6)]Man(a1-6)[Man(a1-2)Man(a1-3)]Man(b1-4)GlcNAc(b1-4)GlcNAc
# Method in brief: as §1
# [36] = target: MurNAc(b1-4)GlcNAc
# Method in brief: as §1
# [37] = target: Neu5Ac(a2-3)Gal(b1-3)GalNAc(b1-4)[Neu5Ac(a2-3)]Gal(b1-4)Glc
# Method in brief: as §1
# [38] = target: Neu5Ac(a2-3)Gal(b1-3)GlcNAc(b1-2)Man(a1-3)[Neu5Ac(a2-3)Gal(b1-3)GlcNAc(b1-2)Man(a1-6)]Man(b1-4)GlcNAc(b1-4)GlcNAc
# Method in brief: as §1
# [39] = target: Neu5Ac(a2-3)Gal(b1-3)GlcNAc6S
# Method in brief: as §1
# [40] = target: Neu5Ac(a2-3)Gal(b1-3)[Fuc(a1-4)]GlcNAc(b1-3)Gal(b1-3)[Fuc(a1-4)]GlcNAc
# Method in brief: as §1
# [41] = target: Neu5Ac(a2-3)Gal(b1-3)[Fuc(a1-4)]GlcNAc(b1-3)Gal(b1-4)[Fuc(a1-3)]GlcNAc
# Method in brief: as §1
# [42] = target: Neu5Ac(a2-3)Gal(b1-4)GlcNAc(b1-2)Man
# Method in brief: as §1
# [43] = target: Neu5Ac(a2-3)Gal(b1-4)GlcNAc(b1-3)Gal(b1-3)GlcNAc
# Method in brief: as §1
# [44] = target: Neu5Ac(a2-3)Gal(b1-4)GlcNAc6S
# Method in brief: as §1
# [45] = target: Neu5Ac(a2-3)Gal(b1-4)[Fuc(a1-3)]GlcNAc
# Method in brief: as §1
# [46] = target: Neu5Ac(a2-3)[Neu5Ac(a2-6)]GalNAc
# Method in brief: as §1
# [47] = target: Neu5Ac(a2-6)Gal(b1-4)GlcNAc(b1-2)Man(a1-6)[Gal(b1-4)GlcNAc(b1-2)Man(a1-3)]Man(b1-4)GlcNAc(b1-4)GlcNAc
# Method in brief: as §1
# [48] = target: Neu5Ac(a2-6)Gal(b1-4)GlcNAc(b1-3)Gal(b1-4)GlcNAc(b1-2)Man(a1-3)[Neu5Ac(a2-6)Gal(b1-4)GlcNAc(b1-3)Gal(b1-4)GlcNAc(b1-2)Man(a1-6)]GalNAc
# Method in brief: as §1
# [49] = target: Neu5Ac(a2-6)Gal(b1-4)GlcNAc(b1-3)Gal(b1-4)GlcNAc(b1-3)GalNAc
# Method in brief: as §1
# [50] = target: Neu5Ac(a2-6)GalNAc(b1-4)GlcNAc6S
# Method in brief: as §1
# [51] = target: Neu5Ac(a2-8)Neu5Ac(a2-3)[Gal(b1-3)GalNAc(b1-4)]Gal(b1-4)Glc
# Method in brief: as §1
# [52] = target: Neu5Gc(a2-3)Gal(b1-3)[Fuc(a1-4)]GlcNAc
# Method in brief: as §1
# [53] = target: Neu5Gc(a2-3)Gal(b1-4)[Fuc(a1-3)]GlcNAc
# Method in brief: as §1
# [54] = target: Neu5Gc(b2-6)Gal(b1-4)GlcNAc
# Method in brief: as §1
binder,measurement,setting,value
B1,glycan array binding signal (z-score),[1],1.89
same,glycan array binding signal (z-score),[2],0.713
same,glycan array binding signal (z-score),[3],1.72
same,glycan array binding signal (z-score),[4],0.088
same,glycan array binding signal (z-score),[5],1.77
same,glycan array binding signal (z-score),[6],-0.335
same,glycan array binding signal (z-score),[7],-0.245
same,glycan array binding signal (z-score),[8],0.624
same,glycan array binding signal (z-score),[9],-0.315
same,glycan array binding signal (z-score),[10],0.754
same,glycan array binding signal (z-score),[11],0.398
same,glycan array binding signal (z-score),[12],0.084
same,glycan array binding signal (z-score),[13],-1.01
same,glycan array binding signal (z-score),[14],-0.647
same,glycan array binding signal (z-score),[15],-0.13
same,glycan array binding signal (z-score),[16],0.08
same,glycan array binding signal (z-score),[17],-0.549
same,glycan array binding signal (z-score),[18],-0.754
same,glycan array binding signal (z-score),[19],-0.73
same,glycan array binding signal (z-score),[20],2.58
same,glycan array binding signal (z-score),[21],1.97
same,glycan array binding signal (z-score),[22],1.83
same,glycan array binding signal (z-score),[23],-0.308
same,glycan array binding signal (z-score),[24],1.82
same,glycan array binding signal (z-score),[25],-1.07
same,glycan array binding signal (z-score),[26],0.211
same,glycan array binding signal (z-score),[27],-1.19
same,glycan array binding signal (z-score),[28],-0.551
same,glycan array binding signal (z-score),[29],-0.524
same,glycan array binding signal (z-score),[30],-0.731
same,glycan array binding signal (z-score),[31],-0.175
same,glycan array binding signal (z-score),[32],-0.666
same,glycan array binding signal (z-score),[33],0.087
same,glycan array binding signal (z-score),[34],-0.352
same,glycan array binding signal (z-score),[35],-0.726
same,glycan array binding signal (z-score),[36],1.79
same,glycan array binding signal (z-score),[37],2.63
same,glycan array binding signal (z-score),[38],2.09
same,glycan array binding signal (z-score),[39],0.142
same,glycan array binding signal (z-score),[40],1.31
same,glycan array binding signal (z-score),[41],-0.478
same,glycan array binding signal (z-score),[42],1.1
same,glycan array binding signal (z-score),[43],-0.171
same,glycan array binding signal (z-score),[44],-0.319
same,glycan array binding signal (z-score),[45],-0.826
same,glycan array binding signal (z-score),[46],-0.204
same,glycan array binding signal (z-score),[47],-0.644
same,glycan array binding signal (z-score),[48],0.167
same,glycan array binding signal (z-score),[49],0.803
same,glycan array binding signal (z-score),[50],0.66
same,glycan array binding signal (z-score),[51],-0.858
same,glycan array binding signal (z-score),[52],0.294
same,glycan array binding signal (z-score),[53],1.71
same,glycan array binding signal (z-score),[54],-0.479
